PubChem BioAssay AID1159524 (National Center for Advancing Translational Sciences (NCATS), 2015)
In all, about 410,000 compounds went through this assay and about 5,100 (1.2%) were called active. Not shown: some 8% with an inconclusive outcome. The sample as a whole holds a higher share of actives than the screen did. A number with no mark means an inactive call. Calls follow the shape of the full dose curve; tested in HEK293T cells.

Assay: High Throughput Screening for Foot and Mouth Disease Virus Antivirals; also: read-out not given here; nearly all actives have a fitted effect of over 45% in size
Conditions: FMDV antiviral cell-based qHTS; series mostly up to 57.9 µM; activity change, negative = inhibition: at the top concentration
% is scaled to controls: 0 for no effect and ±100 for the full control effect; potency is read from the fitted curve at half-maximal effect.

SMILES	activity change, negative = inhibition	Potency
Cc1ccc(-n2cc3ccc([N+](=O)[O-])cc3n2)cc1	-31.7%	
COc1ccccc1Nc1cc(C(=O)NCCCN(C)C2CCCCC2)c2ccccc2n1	-28.5%	
CCn1c(SCC(=O)Nc2nc(C)cs2)nnc1C(C)NC(=O)c1ccccc1 (configuration not stated)	-1.72%	
CCOC(=O)N1CCN(C(=O)C2CCCN(c3ncnc4c3sc3cccc(F)c34)C2)CC1 (configuration not stated)	-18.5%	
Cc1ccc2nc(COc3ccc(NC(=O)COc4ccccc4F)cc3)cc(=O)n2c1	-8.25%	
CC(C)OC(=O)c1ccc(COc2ccc3ccc(=O)oc3c2)o1	40.6%	
CCc1nc2cccnc2n1-c1ccc(C(=O)O)cc1	-16.4%	
CCCCn1c(N)c(N(CCOC)C(=O)c2cccc(S(=O)(=O)N(C)c3ccccc3)c2)c(=O)[nH]c1=O	-10.4%	
Clc1ccc([C@@H]2C[C@H]3CC[C@@H]2N3)cn1	-11.7%	
CC1CCCCC1NC(=O)/C(C#N)=C/C=C/c1ccccc1[N+](=O)[O-] (configuration not stated)		28.2 µM (active)
CC1CCN(S(=O)(=O)c2ccc3c(ccn3CCC(=O)NCc3ccc(N(C)C)cc3)c2)CC1	1.71%	
COCCn1c(=O)c(-c2cccc(F)c2)nc2cncnc21	-3.82%	
COc1ccc2c(c1)NC(=O)C2CC(=O)N1CCOc2c(cc(-c3cnc4ccccc4c3)cc2OC)C1 (configuration not stated)	-23.5%	
O=C(O)c1ccc(N/N=C/c2ccc3ncccc3c2)cc1		2.82 µM (active)
CCc1ccccc1NC(=O)Cn1c(=O)n(CC2CCC(C(=O)NCCc3ccccc3)CC2)c(=O)c2ccccc21 (configuration not stated)	0.675%	
Cc1ccc2nc(CNC(=O)c3ccccc3)[nH]c2c1	69.6%	
Cc1cccc(C(CC(=O)NCC2(c3ccccc3)CCCC2)c2ccccc2)c1O (configuration not stated)	-17.6%	
COc1ccc(C2Nc3ccccc3C(=O)N2c2ccc(Cl)cc2)cc1Cn1cc([N+](=O)[O-])cn1 (configuration not stated)		100 µM (active)
COc1cccc(-c2nc(CS(=O)(=O)CC(=O)N3CCN(c4cc(C)ccc4C)CC3)c(C)o2)c1		20 µM (active)
COc1ccc(S(=O)(=O)NCc2cccn2Cc2cccc(C)c2)cc1	71.6%	
CC(C)OCCCNc1ncnc2c1[nH]c1ccc(F)cc12		39.8 µM (active)
CCNC(=O)Cn1nc(C)n2c(cc3c(OC)cccc32)c1=O	10.3%	
COc1cccc(NC(=S)C(C#N)=C2N(C)c3ccccc3N2C)c1	5.09%	
CCOC(=O)N1CCN(C(=O)C2CCN(c3ncnc4c3sc3cccc(F)c34)CC2)CC1		14.1 µM (active)
COCCn1c(=O)c(-c2ccc(OC)cc2)nc2cnc(Oc3cccc(Cl)c3)nc21	6.66%	

SMILES	activity change, negative = inhibition	Potency
COc1ccc(-c2nc3cnc(N(C)C)nc3n(Cc3cccs3)c2=O)cc1	-1.02%	
Cc1ccc(-c2cn3cc([N+](=O)[O-])ccc3n2)cc1		11.2 µM (active)
COc1ccc(CCNC(=O)COC(=O)C2CCCCC2)cc1	-8.93%	
O=c1c(-c2ccc(F)cc2)nc2cncnc2n1-c1ccccc1	-1.48%	
CC(=O)c1c(C)[nH]c(C(=O)Nc2cc(S(=O)(=O)N(C)C)ccc2C)c1C	-11.7%	
COc1ccccc1C(=O)N[C@@H]1c2ccccc2C2(CCN(Cc3nc(C(C)C)cs3)CC2)[C@H]1O		11.2 µM (active)
c1cncc(-c2nc(N3CCNCC3)c3ccccc3n2)c1	-4.3%	
CCc1ccc(-n2c(SCc3cc(=O)n4cc(Br)ccc4n3)nc3[nH]ncc3c2=O)cc1		31.6 µM (active)
COc1cccc(Cn2c(=O)c(C)nc3cnc(Oc4ccccc4)nc32)c1	-22.8%	
Cc1cccc(Cc2c(C)nc3nc(SCc4ccccc4Cl)nn3c2C)c1	-0.876%	
CCNc1nc2[nH]c(=O)c3c(c2s1)OC(N)=C(C#N)C3c1cccs1 (configuration not stated)	38.9%	
CCC(C)(C)N=C(NC#N)Nc1cccnc1	-21.6%	
CCN(C(=O)c1sc2cc(OC)ccc2c1Cl)c1ccccc1	-22.9%	
COc1ccc(Oc2ncc3nc(C)c(=O)n(-c4ccccc4)c3n2)cc1		inactive
COc1ccccc1N1CCN(CCCNC(=O)c2cnn(-c3ccccc3Cl)c2C2CCN(C(=O)OC(C)(C)C)CC2)CC1	-17.2%	
CCOC(=O)c1cc2cc(-c3c(C(=O)OCC)oc4cc(O)cc(O)c4c3=O)ccc2o1		31.6 µM (active)
C/C(CCc1ccccc1)=N\NC(=O)c1ccc(CN2CCOCC2)cc1	4.23%	
Cc1ccc(CS(=O)(=O)CCC(=O)NC2CC2)cc1	-10.8%	
Cc1csc(-c2coc3cc(O[C@@H]4O[C@H](CO)[C@@H](O)[C@@H](O)[C@H]4O)ccc3c2=O)n1	16%	
COc1ccccc1C1CN(Cc2ccccc2O)Cc2ccccc2O1 (configuration not stated)		inactive
Cc1[nH]c2c(C(=O)NCC3Cc4cccc(-c5cccnc5)c4O3)cccc2c1C (configuration not stated)	12.1%	
Cc1ccsc1C(=O)OCC(=O)c1cc(C)n(CC2CCCO2)c1C (configuration not stated)		100 µM (active)
CN(C)S(=O)(=O)c1ccc(NC(=O)COC(=O)Cn2[nH]c(=O)c3ccccc3c2=O)cc1	-2.54%	
COc1ccc(CC(=O)Nc2nc(-c3ccc(F)c(F)c3)cs2)cc1OC		17.8 µM (active)
Cc1sc2ncnc(SCC(=O)NC3CCS(=O)(=O)C3)c2c1C (configuration not stated)	-23.1%	

SMILES	activity change, negative = inhibition	Potency
COc1cccc(-c2ccc(O)c(CNC3CN4CCC3CC4)c2)n1 (configuration not stated)	-2.84%	
CNC(=O)N1c2ccccc2C=Cc2ccccc21	-23%	
CCCCCCCC/C=C\CCCCCCCC(=O)OC[C@H](CO)OC(C)=O	-19.7% [at 6.7 µM]	
CCOc1ccccc1NC(=O)CSc1ncc(S(=O)(=O)c2ccc(C(C)(C)C)cc2)c(=O)[nH]1	-2.88%	
O=c1cc(CN2CCN(S(=O)(=O)/C=C/c3ccccc3)CC2)c2ccc(O)cc2o1	-8.35%	
CN(C)C(=O)c1ccc(-c2cncnc2Nc2ccccc2)cc1	-6.02%	
Cc1cc(C(=O)CSc2nc(N)cc(=O)[nH]2)c(C)n1CCc1ccc(Cl)cc1		22.4 µM (active)
COc1ccccc1C(=O)N[C@@H]1c2ccccc2C2(CCN(C(=O)c3csnn3)CC2)[C@H]1OC	-1.64%	
CC(=O)Nc1ccccc1-c1nc(CNC(=O)c2ccc(Cl)cc2)c(C)o1	32.2%	
CS(=O)(=O)Nc1cccc(-c2cncnc2Nc2ccccc2)c1	-6.46%	
Cc1nc(/N=C(\N)NC(=O)NC2CCCCC2)nc2ccccc12		31.6 µM (active)
CCCc1ccc(-c2c(C)sc(NC(=O)c3ccnn3C)c2C#N)cc1		15.8 µM (active)
O=P(O)(O)C(O)c1ccc2ccccc2c1 (configuration not stated)	1.06%	
Cn1cnc(C(F)(F)F)c1-c1ccc([N+](=O)[O-])cc1	-19.4%	
CC(=O)N1CCN(Cc2cc(=O)oc3cc(C)ccc23)CC1	-5.75%	
CSCCC(NS(=O)(=O)c1ccc(C)cc1)C(=O)NCCc1c[nH]c2ccccc12 (configuration not stated)	24.8%	
O=C(NCc1ccc(Cl)cc1)c1ccc2c(c1)nnn2C1CCCC1	-14.3%	
C=CCN1CCN(C(=O)CCCc2ccccc2)CC1		14.1 µM (active)
CCOC(=O)c1cc2c(=O)n3ccccc3nc2n(CCCOC)c1=NC(=O)C(C)(C)Oc1ccc(Cl)cc1	0%	
CN(C)c1ncc2nc(-c3ccc(F)cc3)c(=O)n(Cc3ccc(F)cc3)c2n1	-0.807%	
Cc1ccc(NC(=O)c2nc(S(=O)(=O)Cc3cccc(C)c3)ncc2Cl)cc1		25.1 µM (active)
Cc1ccc(Cn2cc(CCC(=O)NCc3ccc(OC(C)C)cc3)c3ccccc32)cc1	-4.93%	
CN(C)C(=O)c1ccc(-c2cncnc2NC2CCNCC2)cc1	0%	
COc1ccc(C)cc1NC(=O)CCc1c(C)nn(-c2ccc(N3CCOCC3)nn2)c1C	13.7%	
CC(C)C1=CC2=CC[C@H]3[C@](C)(C(=O)O)CCC[C@]3(C)C2CC1 (some centres not stated)	-0.372%	

SMILES	activity change, negative = inhibition	Potency
CCc1cc2c(NC3CCCC3)ncnc2s1		25.1 µM (active)
COc1ccccc1CC(=O)Nc1ccc(S(=O)(=O)N2CCCC2)cc1	-6.62%	
Cc1ccc(-c2nnc(SCc3ccccc3C)o2)cc1	66.9%	
Cc1ccc(OCCC(=O)OCC(=O)N2c3ccccc3NC(=O)C2(C)C)cc1	-21.8%	
O=C(Cn1nnc(-c2ccccc2)n1)NC(=O)NC1CCCC1	-9.99%	
Cc1cccc(NC(=O)Cn2cc(S(=O)(=O)Cc3ccccc3Cl)c3ccccc32)c1	-1.97%	
N#Cc1cccc(-c2ccc3ncnc(NCc4cccs4)c3c2)c1	-17.2%	
CCc1nc(SCC(=O)Nc2ccccc2OC)n[nH]1	13.3%	
Cc1nnc2n1N=C(c1ccc3c(c1)NC(=O)CO3)CS2	21.3%	
Cn1cc(-c2nc3cnc(N4CCNCC4)nc3n(CCc3ccccc3)c2=O)c2ccccc21	-24.2%	
COc1ccc(NC(=O)C(=O)NCc2ccco2)cc1	48.5%	
CN(C)S(=O)(=O)c1ccc(NC(=O)COC(=O)c2n[nH]c3ccccc23)cc1		22.4 µM (active)
Cc1ccc2nc(NC(=O)C3CCN(S(=O)(=O)c4ccc5c(c4)oc(=O)n5C)CC3)sc2c1		12.6 µM (active)
CN1CCN(c2ncncc2-c2ccc(C(=O)N(C)C)cc2)CC1	2.84%	
Cc1nc2cnc(Nc3ccccc3)nc2n(Cc2ccc(F)cc2)c1=O	-2.58%	
COc1ccc(CN2CCC3(CCC(CNC(=O)c4ccco4)O3)CC2)cc1OC (configuration not stated)	3.86%	
COc1cccc(C(=O)Nc2ccc(-c3cc(C(F)(F)F)nn3-c3ccccc3)cc2)c1		12.6 µM (active)
Cc1ccc(-n2c(SCC(=O)c3ccccc3)nc3c([nH]c4ccccc43)c2=O)cc1	4.48%	
COc1cccc(Cn2c(=O)c(CCc3ccccc3)nc3cnc(N(C)C)nc32)c1	-7.95%	
CC(C)CCNC(=O)c1ccc2c(Cl)c3c(nc2c1)CCC3	-24.9%	
Cc1ccc(-c2nn(CC(C)(C)C)c3ncnc(N)c23)cc1	-19.5%	
NS(=O)(=O)c1ccc(NC(=O)COc2ccc(S(=O)(=O)NC3CCCCC3)cc2)cc1	31.4%	
